PLAP activator – activators of human placental alkaline phosphatase | activation fold at 20 µM | purified PLAP enzyme, luminescent substrate read-out; active compounds read high | hit rate 1.2% among 96,000 | P05187; in the data active = activation fold above about 2
CYP2C9 act – CYP2C9 (human) activation. hit rate 1.4% among 96,000. activation factor at 5 µM. recombinant CYP2C9, luciferin-H conversion, luminescence; active compounds read high; factor 1 = untreated enzyme, 0 = blocked. P11712;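 active = activation factor of 2 or more for CYP2C9 at a 5 µM dose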;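 also: 0 = sulfaphenazole-blocked wells and 1 = vehicle-only wells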
CYP2C19 activ – activators of human cytochrome P450 2C19; activation factor at 5 µM; 96,000 tested, under 10 active; P33261; recombinant CYP2C19, luciferin-H EGE luminescence; active compounds read high; 0 = fully inhibited enzyme, 1 = untreated enzyme; AID 1025;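 active = activation factor of at least 2 at 5 µM in the primary screen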;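 also: 0 = wells with 2.5 mM tranylcypromine and 1 = vehicle-only wells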
Target sequence (P33261 whole entry, looked up): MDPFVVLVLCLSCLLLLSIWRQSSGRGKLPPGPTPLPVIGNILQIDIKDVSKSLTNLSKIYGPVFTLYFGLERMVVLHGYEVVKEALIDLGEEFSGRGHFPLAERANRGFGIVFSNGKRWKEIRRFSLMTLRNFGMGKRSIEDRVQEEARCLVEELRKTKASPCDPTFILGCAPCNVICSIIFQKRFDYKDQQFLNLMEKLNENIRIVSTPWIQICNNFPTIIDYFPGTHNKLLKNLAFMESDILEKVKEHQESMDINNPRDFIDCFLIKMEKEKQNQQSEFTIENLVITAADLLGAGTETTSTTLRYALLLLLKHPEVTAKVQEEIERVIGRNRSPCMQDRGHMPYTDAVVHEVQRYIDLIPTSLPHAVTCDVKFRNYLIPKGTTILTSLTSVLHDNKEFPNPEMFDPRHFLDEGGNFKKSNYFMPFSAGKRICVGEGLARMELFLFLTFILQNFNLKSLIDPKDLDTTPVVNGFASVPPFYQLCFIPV
CYP2C9 inhib – inhibitors of human CYP2C9. CYP2C9 Supersomes, luciferin-H conversion, luminescence. inhibition, % at 5 µM. hit rate 20% among 96,000. AID 777. P11712;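 active = blocking of liver enzyme CYP2C9 beyond about 50% at 5 µM, limit read from the data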
CYP2C19 inh – inhibitors of human CYP2C19. CYP2C19 Supersomes, luciferin-H EGE luminescence, 30 min. inhibition, % at 5 µM. hit rate 21% among 96,000. AID 778;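 active = CYP2C19 inhibition above a set limit at 5 µM in the primary screen, cut at about 50% in these data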;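 also: plate controls were negative control wells for no effect and 2.5 mM tranylcypromine positive control for full effect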
* = called active by the depositor. Only some compounds are listed: those with a hit (about 31% of all), similar ones and a draw of the others.

SMILES	PLAP activator	CYP2C9 act	CYP2C19 activ	CYP2C9 inhib	CYP2C19 inh
COc1ccc(CCNC(=O)/C=C/c2ccc(C)cc2)cc1OC	1	1.4	0.7	-43.3	29.8
Cc1nc2ccc(S(=O)(=O)N(C)CC(=O)N3CCc4ccccc43)cc2s1	1	1.3	0.8	-33.4	19.6
CCC1Oc2ccccc2N(CC(=O)NCCN2CCc3ccccc3C2)C1=O (centres undefined)	1.3	0.9	0.8	10.6	16.9
CCOC(=O)N1CCN(C(=O)CN(C)S(=O)(=O)c2ccc3c(c2)C(C)(C)C(=O)N3C)CC1	1.2	0.8	0.9	20.1	5.3
C=CCn1c(=O)c2c(C)c(C)sc2n2c(Nc3ccc(OC)cc3)nnc12	0.9	0.1	0.8	91.0*	22.9
COc1cc2[nH]c3c(=O)n(CCN4CCCCC4)cnc3c2cc1OC	1.6	0.9	1	12.7	1.6
CCN(CC)CCn1c(O)c(N=O)c2ccccc21	1	0.9	0.9	7.0	6.3
CC(C)C(=O)N(Cc1ccccc1)c1ccccn1	1.5	1.2	0.8	-18.3	21.9
Cc1cc(NC(=O)c2ccc(N(C)S(=O)(=O)c3ccccc3)cc2)no1	1	0.6	0.7	36.9	27.2
O=C(NCC1COc2ccccc2O1)C1CCC(CNc2c(N3CCCCC3)c(=O)c2=O)CC1 (centres undefined)	1.8	0.6	0.7	43.8	33.9
Cc1noc2ncnc(Oc3ccccc3)c12	1.1	0.5	0.2	48.8	75.9*
CC(=O)c1cc2c(cc1NC(=O)C1CC=CCC1C(=O)O)OCO2 (centres undefined)	0.9	0.3	1	74.5*	-1.3
Cc1ccc(S(=O)(=O)N2CCCC2c2nc3ccccc3s2)cc1 (centres undefined)	0.8	0.7	0.8	26.2	21.1
CCOC(=O)C1=C(C)Nc2ncnn2C1c1cccs1 (centres undefined)	1	0.8	0.8	18.1	15.9
O=S1(=O)CC(N2CCCCC2)C(N2CCCCC2)C1 (centres undefined)	1.1	1	1	4.1	-0.5
N#Cc1ccsc1NC(=O)CN1CCCCCC1	1.1	0.8	0.5	20.8	50.1*
CCOC(=O)CN1N=C(/C=C/c2ccc(OC)cc2)CCC1=O	1	1.1	1	-8.5	-4.5
O=C(N/N=C/c1ccccc1)c1sccc1OCc1ccc(F)cc1	1	0.3	0.6	70.0*	36.6
COc1cccc2c(=O)c(C/C=C(/C)Cl)c(C)[nH]c12	0.7	0.6	0.2	35.6	83.7*
Cc1c(C#N)c(N=CN(C)C)c(C(=O)c2ccccc2)n1-c1ccc(Br)cc1	1.7	0.4	0.3	60.9*	73.1*
COCCn1c(SCc2nc3ccccc3c(=O)[nH]2)nnc1-c1ccncc1	1.2	0.6	0.5	37.8	52.4*
Cc1ccc(C)c(CSc2nnc([C@@H](N)C(C)C)o2)c1	1.7	1.7	0	-70.9	99.8*
O=S(=O)(c1ccc(OCC(O)CN2CCN(c3ccccc3)CC2)cc1)N1CCOCC1 (centres undefined)	1.4	0.7	0.4	33.7	64.2*
Cc1cc(Cl)ccc1OC(C)C(=O)N1CCCN(C(=O)C(C)Oc2ccc(Cl)cc2C)CC1 (centres undefined)	1.4	1	0.8	2.1	22.5
COc1ccccc1N1CCN(C(=O)CSc2nnc(NC(=O)C3CCC3)s2)CC1	1.2	0.2	0.5	81.8*	51.0*
SMILES	PLAP activator	CYP2C9 act	CYP2C19 activ	CYP2C9 inhib	CYP2C19 inh
COc1ccccc1-c1nc(-c2cccc(C)c2)no1	0.9	1.2	0.5	-16.7	49.0
CCC(=O)Nc1ccccc1Nc1cc(C#N)c(C#N)cc1[N+](=O)[O-]	1	0.8	0.3	23.6	69.2*
CCN(Cc1nc2ccccc2c(=O)[nH]1)Cc1nc2cc(OC)c(OC)cc2c(=O)[nH]1	2.2*	0.9	0.8	9.6	15.6
CCCc1nc2ccccc2c(C(=O)OC2CCOC2=O)c1CC (centres undefined)	1.4	0.3	0.5	65.1*	53.1*
COc1ccc(C)cc1S(=O)(=O)N(CC(=O)NCc1ccc(Cl)cc1)Cc1ccccc1	1.5	0.1	0.3	89.4*	72.1*
CC1CCCN(CCCNC(=O)CCn2nc(-c3ccccc3)ccc2=O)C1 (centres undefined)	1.5	0.1	1	87.0*	-4.3
Cc1ccc2oc3c(c(=O)c2c1)C(c1cccc(Cl)c1)N(CCCN1CCOCC1)C3=O (centres undefined)	1.4	0.9	1	13.8	2.7
CCOc1ccc(Cl)cc1CN1CCOCC1	0.9	0.8	0.8	22.5	20.5
CCc1nc(Nc2ccc3c(c2)OCCO3)c2oc3ccccc3c2n1	0.9	0.8	0.6	20.9	39.7
O=C(Nc1ccccc1)c1ccc(NCc2ccco2)c(S(=O)(=O)N2CCOCC2)c1	1.5	0.1	0.1	90.4*	86.6*
Cc1cccc2cc(C(c3nnnn3C(C)(C)C)N(Cc3ccco3)CC3CCCO3)c(=O)[nH]c12 (centres undefined)	1.5	0.4	0.8	56.4*	23.7
CCCCN(C)Cc1c(C)[nH]c2ccc(OCC)cc2c1=O	0.9	1	1.2	2.6	-15.4
CCOC(=O)CC(=O)CSc1nc2c(c(C)c1C#N)CCC2	1.1	0.8	0.8	16.2	24.4
CCC(COC(=O)Nc1cccc(C)c1C)NC(=O)OCC(C)C (centres undefined)	0.9	0.5	0	49.5	95.8*
O=C(c1ccc(F)cc1)N1C2CCC1CC(O)(c1ccccc1F)C2 (centres undefined)	1.1	0.7	0.5	26.2	52.7*
CCOC(=O)c1c(NC(=O)C2COc3ccccc3O2)sc(C(C)=O)c1C (centres undefined)	0.7	0.5	0.8	45.8	21.9
Cc1sc2ncn(CC(=O)OC(C)C)c(=O)c2c1C	1.1	0.6	0.3	41.0	67.2*
COc1ccc(CCNC(=O)c2ccn[nH]2)cc1OC	1	0.8	0.9	24.5	14.1
N#Cc1nc(COc2ccccc2)oc1N1CCCCC1	1	0.7	0.5	34.3	49.6
c1ccc(Nc2cc(Nc3ccccc3)[nH]n2)cc1	0.9	0.5	0.3	45.2	74.5*
Cn1c(=O)c(-c2cc(Br)ccc2N)nc2ccccc21	0.8	0.5	0.1	51.7*	92.6*
Cc1cccc(C)c1NS(=O)(=O)c1c(C)[nH]c(=O)[nH]c1=O	1	0.9	1.1	5.0	-14.8
CC1CCCCC1NC(=O)C(Cc1ccccc1)NS(=O)(=O)c1cccs1 (centres undefined)	1.1	0.3	0.2	73.4*	83.6*
CCOC(=O)C(Cc1c[nH]c2ccccc12)NC(=O)c1ccco1 (centres undefined)	1.2	0.3	0.2	72.2*	77.6*
Cc1ccc(NC(=O)N2CCC(C(=O)NCC(C)C)CC2)cc1	0.8	1.2	1.2	-15.8	-21.9
COc1ccc(Nc2ncnc3c2oc2ccccc23)cc1	0.7	0.7	0.5	33.7	54.6*
CC1(C)CC(=O)C2=C(C1)N(c1ccc(F)cc1)C(=O)NC2(C(F)(F)F)C(F)(F)F	1.1	1	1	0.6	0.1
Cc1cc(=O)oc(C)c1C(=O)NCCN1CCOCC1	1	1	0.8	2.2	15.5

Screening data deposited in PubChem by Sanford-Burnham Center for Chemical Genomics.
